# From PubChem BioAssay AID2642 (Johns Hopkins Ion Channel Center, 2010)
# The campaign covered roughly 310,000 compounds. About 3,900 (1.3%) were called active.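 How the source made its calls: active means compounds whose thallium flux B-score, printed positive for inhibition, exceeds three library SD while starting fluorescence stays within three; inactive means the rest.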 This excerpt belongs to a sample that is enriched for actives.
# Molecular target: Potassium voltage-gated channel subfamily KQT member 1 (Homo sapiens) (UniProt P51787)
# Sequence (P51787 whole entry, looked up): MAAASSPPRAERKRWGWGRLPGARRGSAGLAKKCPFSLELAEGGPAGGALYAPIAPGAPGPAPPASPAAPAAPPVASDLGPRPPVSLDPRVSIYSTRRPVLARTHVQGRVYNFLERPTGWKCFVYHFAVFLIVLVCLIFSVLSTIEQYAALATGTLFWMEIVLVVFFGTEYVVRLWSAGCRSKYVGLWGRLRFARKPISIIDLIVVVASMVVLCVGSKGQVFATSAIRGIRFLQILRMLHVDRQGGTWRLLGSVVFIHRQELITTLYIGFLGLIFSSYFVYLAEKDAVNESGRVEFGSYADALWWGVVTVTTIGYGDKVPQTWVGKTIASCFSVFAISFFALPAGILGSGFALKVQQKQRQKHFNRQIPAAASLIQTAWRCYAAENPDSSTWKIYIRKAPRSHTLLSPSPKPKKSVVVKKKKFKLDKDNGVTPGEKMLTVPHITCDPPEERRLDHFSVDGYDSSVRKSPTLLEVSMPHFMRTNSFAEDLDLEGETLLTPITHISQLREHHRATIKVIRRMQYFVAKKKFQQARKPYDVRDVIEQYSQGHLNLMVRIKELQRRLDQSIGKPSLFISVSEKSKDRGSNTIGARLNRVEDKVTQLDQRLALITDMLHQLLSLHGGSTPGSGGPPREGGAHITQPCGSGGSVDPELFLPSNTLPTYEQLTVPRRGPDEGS
# Experiment: inhibitors of human KCNQ1 channel, primary screen, cell-based, thallium flux, high-throughput (AID 2642);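 further: channel opened by potassium depolarization with thallium stimulus after 20 min compound exposure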
# Settings: CHO-K1 KCNQ1, FluxOR thallium flux fluorescence, at 10 µM; hits give high values
row,Structure (SMILES),B-score
1,C=CCOC(=O)C1=C(C)NC(SCC(=O)OCC)=C(C#N)C1c1ccc(C)cc1 (stereo not given),6 (active)
2,CCCCOC(=O)Nc1nnc(CC(=O)NCc2ccccc2)s1,inactive
3,CN(C)NC(=O)c1csnc1-c1c(Cl)cccc1Cl,inactive
4,COCCNC(=O)CN(Cc1ccco1)C(=O)CCC(=O)Nc1nccs1,inactive
5,O=C(CSc1ccc(-c2cccs2)nn1)Nc1ccccc1F,inactive
6,CC1=NN(C(C)C)C(=O)C1,inactive
7,CCCCN(C)CCCNC(=O)c1cc(-c2cccs2)nc2ccccc12,inactive
8,COC(=O)[C@H](Cc1ccccc1)NC(=O)Nc1ccc(OC)cc1,inactive
9,COc1ccc(/C=C2/SC(=O)N(CCCCCC(=O)Nc3ccccc3C(=O)O)C2=S)cc1,6 (active)
10,CCOC(=O)c1sc(=S)n2c1[nH]c(=O)c1ccc(C(=O)OC)cc12,inactive
11,Nc1nnnn1/N=C/c1cc([N+](=O)[O-])ccc1O,inactive
12,Cc1ccc(S(=O)(=O)N2CCN(C)CC2)cc1,inactive
13,CC(=N\NC(=O)c1cc(Br)ccc1O)/C(=N/O)C(=O)Nc1ccccc1,9 (active)
14,N#Cc1c(Cl)nc(-c2cccnc2)nc1-c1ccccc1,inactive
15,COc1ccc(/C=C/C(=O)Nc2ccc(C34CC5CC(CC(O)(C5)C3)C4)cc2)cc1OC,inactive
16,COc1ccc(S(=O)(=O)N(CC(=O)N/N=C/c2ccc(C(=O)O)cc2)Cc2ccccc2)cc1OC,inactive
17,COc1ccc(/C=C(\C#N)c2c[nH]c3ccccc23)cc1,inactive
18,CCCOc1ccc(C(=O)C(CCC(CNCC)C(=O)c2ccc(OCCC)cc2)CNCC)cc1 (stereo not given),6 (active)
19,Cc1ccc(-c2noc(CN3CCN(Cc4ccccc4)CC3)n2)cc1,inactive
20,COc1ccc(CN(C)C(C)C(=O)NC2CCCc3ccccc32)cc1 (stereo not given),inactive
21,O=C(CNS(=O)(=O)c1ccccc1)N1CCN(C(=O)c2ccco2)CC1,inactive
22,FC(F)(F)c1cc(-c2cccs2)nc(NCc2ccco2)n1,inactive

row,Structure (SMILES),B-score
1,O=C(CN1C(=O)c2ccccc2C1=O)NCc1ccc(C(=O)O)cc1,inactive
2,CSc1ccccc1C(=O)NCc1ccccc1,inactive
3,COc1ccc(S(=O)(=O)NCCCCOc2ccc(Cl)cc2)cc1,9 (active)
4,COc1ccc(NC(=O)CNC(=O)Cn2ccc3ccccc3c2=O)c(OC)c1,inactive
5,CC(C)CN(Cc1c(O)ccc2c(=O)c(-c3ccccc3)coc12)CC(C)C,inactive
6,CCCC(C)C(=O)Nc1ccc(NC(C)=O)cc1 (stereo not given),inactive
7,CCCCCC(O)c1cccc(OCc2ccc3ccccc3n2)c1 (stereo not given),6 (active)
8,c1ccc2c(NC3C4CC5CC(C4)CC3C5)nc(N3CCOCC3)nc2c1 (stereo not given),inactive
9,CCOc1ccc(S(=O)(=O)N2CCC(C(=O)OCc3ccc(OC)cc3)CC2)cc1,inactive
10,CCOC(=O)c1ccc(NC(=O)Cn2cnc3cc(C)c(C)cc32)cc1,7 (active)
11,S=C(NCc1ccco1)Nc1ccc2c(c1)OCCO2,inactive
12,Cc1ccccc1CCNC(=O)C1CCC(=O)N(Cc2ccc(Cl)cc2)C1 (stereo not given),inactive
13,NC(=O)C1CCN(C(=O)c2cn(-c3ccccc3)nc2-c2cccnc2)CC1,inactive
14,COc1ccccc1NC(=O)/C=C/C(N)=O,inactive
15,CCN(c1ccc(NC(=O)COC(=O)CCc2nc3ccccc3n2-c2ccccc2)cc1)C(C)C,inactive
16,COc1ccc(CCNC(=O)CN(c2ccccc2)S(C)(=O)=O)cc1,inactive
17,CN(CCOc1ccc(Br)cc1)CC(=O)Nc1cccc(S(=O)(=O)NC2=NCCC2)c1,inactive
18,COc1ccc(-c2nc3ccccc3c(=O)n2CCc2ccc(O)cc2)cc1,inactive
19,CC1(C)Cc2c(cnn2-c2cccc(F)c2)C(NC(=O)c2cc[n+]([O-])cc2)C1 (stereo not given),inactive
20,COc1ccc(S(=O)(=O)NCCc2c[nH]c3ccccc23)cc1OC,inactive
21,O=C(Nc1ccc(Cl)c(Cl)c1)N1CC=C(c2ccccc2)CC1,11 (active)
22,Cc1nc(N2CCOCC2)c2c(C)c(C(=O)Nc3ccc(C(F)(F)F)cc3)sc2n1,inactive

row,Structure (SMILES),B-score
1,COc1ccc2c3c(c(=O)oc2c1OCC(=O)C(C)(C)C)CCCC3,inactive
2,CCN1/C(=C\c2ccc3ccccc3[n+]2CC)Sc2cc(C)ccc21,15 (active)
3,CN(Cc1ccccc1)C(=O)COC(=O)c1ccccc1Nc1ccccc1,inactive
4,CC(=O)N1c2ccc(S(=O)(=O)N3CCCC(C(=O)Nc4cccc(Cl)c4)C3)cc2CC1C (stereo not given),inactive
5,CCCc1ccc(C(=O)[C@@H]2[C@@H](C(C)=O)N3c4ccc(F)cc4C=C[C@@H]3[C@@]23C(=O)Nc2ccccc23)cc1,inactive
6,Cc1ccc(NC(=S)Nc2ccc(F)cc2)cc1,inactive
7,CCOc1ccc(CN2CCCN(C)CC2)cc1,inactive
8,CCNS(=O)(=O)c1ccc(NC(=O)Nc2cccc(OC)c2)cc1,inactive
9,Cc1ccc(Cl)cc1NC(=O)COC(=O)CC(C)(C)C,inactive
10,O=C(O)CC12CC3CC(C1)CC(n1ncc(NCc4ccc(F)cc4)c(Cl)c1=O)(C3)C2,inactive
11,Cc1cc(C)c(NC(=O)c2oc3ccccc3c2COc2ccccc2)c(C)c1,10 (active)
12,COc1ccc(C(=O)C2CCCN(Cc3cccn3-c3ccccn3)C2)c(C)c1 (stereo not given),9 (active)
13,CCn1c(SCC(=O)Nc2ccc(OC)c(OC)c2)nnc1-c1c[nH]c2ccccc12,inactive
14,CC(C)OCCCNc1ncnc2c1[nH]c1ccc(F)cc12,9 (active)
15,c1ccc2c(c1)C(=NC1CCCCC1)NC2=NC1CCCCC1,6 (active)
16,COc1ccc(-c2oc(/N=C/N3CCCC3)c(C#N)c2-c2ccc(OC)cc2)cc1,inactive
17,COc1ccccc1Cn1c(C)nnc1-c1cnn(C)c1N,inactive
18,Cc1cc(C)cc(N(CC(=O)N2CC=C(c3ccccc3)CC2)S(=O)(=O)c2c(C)noc2C)c1,6 (active)
19,COc1ccc(C(=O)C2CCCN(Cc3ccc4nonc4c3)C2)c(C)c1 (stereo not given),inactive
20,CCOC(=O)c1ccc(NC(=O)CCn2c(=O)oc3ccccc32)cc1,inactive
21,O=C(CN1CCCCCC1)NCCN1C(=O)S/C(=C\c2ccccc2Cl)C1=O,inactive
